From ChEMBL document CHEMBL1157539, “Thousands of chemical starting points for antimalarial lead identification” (Nature, 2010) come the findings set out here.

In the first experiment the test system is Plasmodium falciparum. The experiment in a line: GSK_TCMDC: Inhibition of Plasmodium falciparum Dd2 in whole red blood cells, using parasite LDH activity as an index of growth. Test compounds present at 2uM. It counts as functional.
`COc1ccc2cc(C(C)NC3CCN(c4cccc(NC(=O)c5ccncc5)c4)CC3)ccc2c1` (stereo not given) registered an Inhibition of 6%.
In turn, `CN(C)c1ccc(-c2csc(C(=O)NC3CCCCN(Cc4ccc(C(C)(C)C)cc4)C3)c2)cc1.O=C(O)C(F)(F)F` (stereo not given) returned an Inhibition of 55%.
The compound `COc1cc(Nc2ncc3c(C)nc(-c4cc5ccccc5[nH]4)n3n2)cc(OC)c1OC` displayed an Inhibition of 65%.
For the compound `CCCc1nc2c(N3CCCN(C(=O)NC4CCCCC4)CC3)cccc2n1Cc1ccccn1`, the Inhibition came out at 10%.
Consider `CNC(=O)c1cnc(Nc2ccc(N3CCN(C)CC3)c(C)c2)nc1NC.Cl`, for which the Inhibition came out at 38%.
As to `Cl.Nc1ccc(-c2nc3c(ccc4ccccc43)[nH]2)cc1`, the Inhibition is listed as 51%.
`COc1ccc2nccc([C@@H](O)CN3CCC(NCc4cc5sccc5nc4C(F)(F)F)CC3)c2c1.O=C(O)C(=O)O` showed an Inhibition of 67%.
For `CC1(C)C(=O)Nc2ccc3c(c21)CC1SC(=O)NN=C31` (stereo not given), the Inhibition is reported as 92%.
Turning to `CC(C)Nc1cc(C(=O)N[C@@H](Cc2ccccc2)[C@H](O)CNCc2cccc(C(F)(F)F)c2)c(F)c(N2CCCCS2(=O)=O)c1.O=CO`, the Inhibition is reported as 78%.
The compound `Cc1cccc2nc(-c3ccc(-c4ccc(C(=O)NCCc5cn(C)cn5)cc4)s3)[nH]c12` had an Inhibition of 8%.
The same measure, in the same setting: the same measure for `O=C(/C=C/c1ccc(Cl)c(Cl)c1)NCCCCCN1CC[C@H](NC(=O)/C=C/c2ccccc2)C1`: 1%.
The same measure, in the same setting: the same measure for `CC1=C(C(=O)OCCOCc2ccccc2)C(c2ccccc2C(F)(F)F)C(C(=O)OCCOCc2ccccc2)=C(C)N1`: 87%; for `C[C@H](Cc1ccc(OCCCCOc2ccc(C[C@@H](C)NC[C@H](O)c3cccc(Cl)c3)cc2)cc1)NC[C@H](O)c1cccc(Cl)c1`: 92%; for `FC(F)(F)c1ccc2[nH]c(-c3ccc(-c4cccc(CNCCN5CCNCC5)c4)cc3)nc2c1.O=C(O)C(F)(F)F`: 2%.
Still for that read-out and setting: to `Cc1[nH]c2ccccc2c1C(=O)C(C)Sc1nnc(-c2ccccc2F)o1` (stereo not given) belongs 99%.
`CN1CCN(c2ccc(CNc3ccc4ncc(-c5cccc(OC(F)(F)F)c5)n4n3)cc2)CC1` yielded an Inhibition of 78%.
`CCCC(=O)Nc1ccc(OCCCN(Cc2cccc(C(F)(F)F)c2)c2ccc(C#N)c(C(F)(F)F)c2)cc1`: the Inhibition was 89%.
In turn, `COc1ccc(N2CCN(CCCC/C=C/c3ccc(NC(=O)c4cc(Cl)cc(Cl)c4)cc3)CC2)c(OC)c1` had an Inhibition of 39%.
`O=C(/C=C/c1ccc2ccccc2c1)NCCCCCN1CCC(c2c[nH]c3ccccc23)CC1` displayed an Inhibition of 4%.
On the same count and under the same terms, the same measure for `COc1ccc2ncc(F)c(CCN3C[C@H](CNCc4cc(C#N)c5c(c4)OCCO5)[C@H](O)C3)c2n1.Cl`: 64%; for `N#Cc1ccc2[nH]cc(-c3cn4cc(SC5CCCC5)ccc4n3)c2c1`: 21%.
For the compound `COc1cccc(C(=O)Nc2ccc(S(=O)(=O)c3cc4c(cc3OC)CCN(C)CC4)cc2)c1`, the Inhibition came to 3%.
`COc1ccc(-c2ccc(NC(=O)c3ccc(Cl)cc3)cc2)cc1CN1CCN(C)CC1.O=C(O)C(F)(F)F` came in with an Inhibition of 23%.
Compound `CCCCc1cc(NCC)nc(Nc2ccc(F)cc2)n1` had an Inhibition of 56%.
In the case of `NC1CCCN(Cc2cccc(-c3ccc(-c4nc5ccccc5[nH]4)cc3)c2)C1.O=C(O)C(F)(F)F` (stereo not given), the Inhibition turned out to be 73%.
Same read-out and setting: to `O=C(/C=C/c1ccc(Cl)c(Cl)c1)NCCCCCN1CCCC(CNC(=O)Nc2ccc(C(F)(F)F)cc2)C1` (stereo not given) belongs 7%.

The next experiment concerns HepG2. Kind of experiment: GSK_TCMDC: Percent inhibition of human HepG2 cell line. Test compounds present at 10uM. It counts as functional.
In the case of `COc1ccc(-c2nc3c(N)nc(N)nc3nc2-c2ccccc2Cl)cc1.COc1ccc(-c2nc3nc(N)nc(N)c3nc2-c2ccccc2Cl)cc1.Cl`, the Inhibition is on record as 45%.
As for `Cl.c1cc(COc2ccc(C3=NCCN3)cc2)nc(COc2ccc(C3=NCCN3)cc2)c1`, the Inhibition worked out at 8%.
Compound `CC(=O)c1ccc(-c2ccc(C(=O)NCCCCN3CCC(c4ccc5c(c4OCC(N)=O)CCCC5)CC3)cc2)s1` returned an Inhibition of 26%.
Still for that read-out and setting: the same measure for `CC(C)(C)OC(=O)NCc1ccc(Nc2nnc(-c3ccc(OCC(=O)NC[C@@H]4CC[C@H]5C[C@@H]4C5(C)C)c([N+](=O)[O-])c3)o2)cc1`: 29%; for `CCOc1c(Br)cc(Cl)cc1CNCCCNc1nc2ccccc2[nH]1.Cl`: 27%; for `CN1C(=CC(=O)NC(=O)c2ccccc2)C(C)(C)c2ccccc21`: 0%.
On to `O=C(NCCCCN1CCC(c2ccc3c(c2OCCCO)CCCC3)CC1)c1ccc(-c2ccc(C(F)(F)F)cc2)cc1`, for which the Inhibition came to 98%.
For `CCCCCCN1CCC(NCc2ccc(OCCN3CCCC3)cc2)CC1.O=C(O)C(F)(F)F`, the Inhibition came out at 23%.
Take `CCCCCOc1ccc(N2C(N)=NC(N)=NC2(C)C)cc1.Cl`: the Inhibition stood at 24%.
Take `COc1ccc2nccc([C@@H](O)CN3CCC(NCCOc4cccc(F)c4F)CC3)c2c1.O=C(O)C(=O)O`: the Inhibition was 9%.
Consider `Cc1cc(C(=O)NC2CCN(CC3(c4ccccc4)CCCCC3)CC2)on1`, for which the Inhibition is 0%.
Compound `CCOC(=O)c1cc(C(=O)NCCCCN2CCC(c3ccc4c(c3OC)CCCC4)CC2)ccc1-c1ccc(C(F)(F)F)cc1` registered an Inhibition of 100%.
Take `CCOc1ccc(C2CCN(CCN3CCC(NC(=O)c4ccc(-c5ccc(C(F)(F)F)cc5)cc4)CC3)CC2)c(OCC2CC2)c1`: the Inhibition is 13%.
In turn, `COc1ccc2cc(C(C)NC3CCN(c4cccc(NC(=O)c5ccncc5)c4)CC3)ccc2c1` (stereo not given) showed an Inhibition of 13%.
On to `CN(C)c1ccc(-c2csc(C(=O)NC3CCCCN(Cc4ccc(C(C)(C)C)cc4)C3)c2)cc1.O=C(O)C(F)(F)F` (stereo not given), for which the Inhibition was found to be 17%.
Turning to `COc1cc(Nc2ncc3c(C)nc(-c4cc5ccccc5[nH]4)n3n2)cc(OC)c1OC`, the Inhibition was found to be 19%.
In the case of `CCCc1nc2c(N3CCCN(C(=O)NC4CCCCC4)CC3)cccc2n1Cc1ccccn1`, the Inhibition turned out to be 10%.
`CNC(=O)c1cnc(Nc2ccc(N3CCN(C)CC3)c(C)c2)nc1NC.Cl` gave an Inhibition of 19%.
`Cl.Nc1ccc(-c2nc3c(ccc4ccccc43)[nH]2)cc1` displayed an Inhibition of 0%.
In turn, `COc1ccc2nccc([C@@H](O)CN3CCC(NCc4cc5sccc5nc4C(F)(F)F)CC3)c2c1.O=C(O)C(=O)O` gave an Inhibition of 22%.
In turn, `CC1(C)C(=O)Nc2ccc3c(c21)CC1SC(=O)NN=C31` (stereo not given) came in with an Inhibition of 6%.
As to `CC(C)Nc1cc(C(=O)N[C@@H](Cc2ccccc2)[C@H](O)CNCc2cccc(C(F)(F)F)c2)c(F)c(N2CCCCS2(=O)=O)c1.O=CO`, the Inhibition worked out at 0%.
`Cc1cccc2nc(-c3ccc(-c4ccc(C(=O)NCCc5cn(C)cn5)cc4)s3)[nH]c12` came in with an Inhibition of 0%.
With `O=C(/C=C/c1ccc(Cl)c(Cl)c1)NCCCCCN1CC[C@H](NC(=O)/C=C/c2ccccc2)C1`, the Inhibition was 10%.
The compound `CC1=C(C(=O)OCCOCc2ccccc2)C(c2ccccc2C(F)(F)F)C(C(=O)OCCOCc2ccccc2)=C(C)N1` returned an Inhibition of 0%.
Compound `C[C@H](Cc1ccc(OCCCCOc2ccc(C[C@@H](C)NC[C@H](O)c3cccc(Cl)c3)cc2)cc1)NC[C@H](O)c1cccc(Cl)c1` registered an Inhibition of 68%.
For the compound `FC(F)(F)c1ccc2[nH]c(-c3ccc(-c4cccc(CNCCN5CCNCC5)c4)cc3)nc2c1.O=C(O)C(F)(F)F`, the Inhibition worked out at 13%.
`Cc1[nH]c2ccccc2c1C(=O)C(C)Sc1nnc(-c2ccccc2F)o1` (stereo not given) showed an Inhibition of 24%.
The compound `CN1CCN(c2ccc(CNc3ccc4ncc(-c5cccc(OC(F)(F)F)c5)n4n3)cc2)CC1` yielded an Inhibition of 25%.
The same measure, in the same setting: the same measure for `CCCC(=O)Nc1ccc(OCCCN(Cc2cccc(C(F)(F)F)c2)c2ccc(C#N)c(C(F)(F)F)c2)cc1`: 0%.
Turning to `COc1ccc(N2CCN(CCCC/C=C/c3ccc(NC(=O)c4cc(Cl)cc(Cl)c4)cc3)CC2)c(OC)c1`, the Inhibition worked out at 20%.
Take `O=C(/C=C/c1ccc2ccccc2c1)NCCCCCN1CCC(c2c[nH]c3ccccc23)CC1`: the Inhibition stood at 18%.
`COc1ccc2ncc(F)c(CCN3C[C@H](CNCc4cc(C#N)c5c(c4)OCCO5)[C@H](O)C3)c2n1.Cl`: the Inhibition was 7%.
Compound `N#Cc1ccc2[nH]cc(-c3cn4cc(SC5CCCC5)ccc4n3)c2c1` registered an Inhibition of 1%.
Still for that read-out and setting: the same measure for `COc1cccc(C(=O)Nc2ccc(S(=O)(=O)c3cc4c(cc3OC)CCN(C)CC4)cc2)c1`: 0%; for `COc1ccc(-c2ccc(NC(=O)c3ccc(Cl)cc3)cc2)cc1CN1CCN(C)CC1.O=C(O)C(F)(F)F`: 36%; for `CCCCc1cc(NCC)nc(Nc2ccc(F)cc2)n1`: 33%.
For the compound `NC1CCCN(Cc2cccc(-c3ccc(-c4nc5ccccc5[nH]4)cc3)c2)C1.O=C(O)C(F)(F)F` (stereo not given), the Inhibition is 25%.
`O=C(/C=C/c1ccc(Cl)c(Cl)c1)NCCCCCN1CCCC(CNC(=O)Nc2ccc(C(F)(F)F)cc2)C1` (stereo not given) yielded an Inhibition of 27%.

The term Inhibition denotes the percentage by which the read-out fell short of the control.
